# Values without a mark were called inactive. Records with an inconclusive call do not appear. Where a call stands in place of a potency, no number is given. The source made the active and inactive calls. Unless noted, calls come from the whole dose curve; as a rule, active = well fitted curve in the direction sought with a large enough effect; inconclusive = small, poorly fitted or top-dose-only effect, or another doubt; inactive = no such curve, though single readings can be large; an effect the other way counts as inactive or inconclusive.
# Assays:
# [1] = qHTS to identify inhibitors of the type 1 interferon - major histocompatibility complex class I in skeletal muscle: primary screen against the NCATS Pharmaceutical Collection (AID 1347407);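 note: luminescence of HiBiT knocked into endogenous HLA-B as interferon-induced MHC class I level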
# Outline: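 Immortalized human myoblasts (C25cl48) with HiBiT knocked into endogenous HLA-B*08:01 were stimulated with 4 ng/ml IFN-beta and treated with compounds (8-point, 1:5, top 46 uM final) for 24 h at 37 C; HiBiT lytic luminescence read.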
# [2] = qHTS to identify inhibitors of the type 1 interferon - major histocompatibility complex class I in skeletal muscle: primary screen against the NCATS Mechanism Interrogation Plate v5.0 (MIPE) Libary (AID 1347411); note: nearly all actives have a fitted effect of over 65% in size
# Outline: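 HLA-B HiBit myoblasts, dexamethasone-free medium + 4 ng/ml IFN-b, 24 h compound, 11-pt 1:3 from 46 uM final. Readout: Nano-Glo HiBiT lytic luminescence after 10 min lysis, RT.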
# [3] = molecular target: Protein phosphatase 1D (Homo sapiens) (UniProt O15297); assay: RapidFire Mass Spectrometry qHTS Assay for Modulators of WT P53-Induced Phosphatase 1 (WIP1) (AID 1347424); note: potency is the fitted concentration of half-maximal effect; for activity change, negative = inhibition: series mostly up to about 63 µM
# Chain of Protein phosphatase 1D (Homo sapiens) (O15297 whole entry, looked up): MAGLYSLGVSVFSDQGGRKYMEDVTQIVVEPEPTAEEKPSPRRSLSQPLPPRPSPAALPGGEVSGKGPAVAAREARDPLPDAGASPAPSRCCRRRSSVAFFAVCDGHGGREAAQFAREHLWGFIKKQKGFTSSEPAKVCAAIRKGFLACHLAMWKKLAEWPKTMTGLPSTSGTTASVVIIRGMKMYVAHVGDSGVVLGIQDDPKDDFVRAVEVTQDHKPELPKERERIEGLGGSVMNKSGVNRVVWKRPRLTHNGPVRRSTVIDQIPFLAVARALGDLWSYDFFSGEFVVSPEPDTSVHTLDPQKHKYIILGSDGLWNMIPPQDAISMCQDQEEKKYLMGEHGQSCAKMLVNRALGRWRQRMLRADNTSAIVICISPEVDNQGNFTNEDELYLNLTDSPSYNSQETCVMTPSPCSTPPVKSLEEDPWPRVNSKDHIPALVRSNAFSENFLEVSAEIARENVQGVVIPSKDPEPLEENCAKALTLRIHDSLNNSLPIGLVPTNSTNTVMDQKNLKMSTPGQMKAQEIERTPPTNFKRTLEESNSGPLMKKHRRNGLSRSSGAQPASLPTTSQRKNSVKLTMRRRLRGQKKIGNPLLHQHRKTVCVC
# Outline: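 RapidFire MS readout of dephosphorylated VEPPL-S-QETFS product, with 1 uM isotope-labelled peptide standard. Reaction: 10 nM WIP1, 2 uM phosphopeptide substrate, 5 min, room temperature, after 1 h compound preincubation; stopped with 0.5% formic acid.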
# [4] = molecular target: Protein phosphatase 1D (Homo sapiens) (UniProt O15297); assay: Rhodamine-PBP qHTS Assay for Modulators of WT P53-Induced Phosphatase 1 (WIP1) (AID 1347425)
# Outline: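 Read-out: Rhodamine-PBP fluorescence (ex 525/em 598 nm) for released Pi, read each minute for 11 min after adding 10 uM VEPPL-pS-QETFS; signal taken as f1 minus pre-substrate f0. Enzyme 5 nM WIP1 with 1 hr room-temperature compound preincubation.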
# [5] = Primary qHTS for inhibitors of La Crosse Virus (LACV) - induced cell death in SH-SY5Y cells (AID 1508616);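 note: top concentration of the series differs between compounds; higher means more rescue of cells from virus-induced death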
# Outline: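 Cytopathicity rescue screen: compounds pinned onto SH-SY5Y cells, which are then infected with LACV (MOI 0.01) and held 6 days at 37C. Percent activity is scaled between infected DMSO control and uninfected DMSO control.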
# [6] = molecular target: Calcium and integrin-binding protein 1 (Homo sapiens) (UniProt Q99828); assay: Primary qHTS for Identification of Calcium Integrin Binding Protein 1 (CIB1) Competitor (AID 1508620);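 note: GST tagged CIB1 binding a fluorescein labelled alphaIIb integrin peptide tracer; top concentration of the series differs between compounds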
# Chain of Calcium and integrin-binding protein 1 (Homo sapiens) (Q99828 whole entry, looked up): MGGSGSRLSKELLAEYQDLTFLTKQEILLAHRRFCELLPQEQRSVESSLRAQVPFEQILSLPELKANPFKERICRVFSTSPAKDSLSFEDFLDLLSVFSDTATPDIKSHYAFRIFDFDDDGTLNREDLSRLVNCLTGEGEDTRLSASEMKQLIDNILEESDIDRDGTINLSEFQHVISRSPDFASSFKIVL
# Outline: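 Fluorescence polarization competition: GST-tagged CIB1 (1 uM final) preincubated with compound 15 min at room temperature, then FITC-labelled alphaIIb peptide (100 nM final) added. After 15 min at room temperature, polarization read at Ex 480/Em 540.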
# [7] = Primary qHTS for small molecule stabilizers of the endoplasmic reticulum resident proteome: Secreted ER Calcium Modulated Protein (SERCaMP) assay (AID 1508630)
# Outline: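 The SH-SY5Y reporter protocol was run at 3 concentrations up to 38.3 uM (primary) or 11 concentrations (follow-up): 16 h compound, 100 nM thapsigargin for 4 h, then extracellular luciferase luminescence.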
# [8] = A High-Content qHTS Against Drug Library for the Identification of Small Molecules that Inhibit DYT1 Early Onset Primary Dystonia-Associated Cell Pathology (AID 1645839; calls by dose curve; note: series mostly up to about 46 µM)
# Outline: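 Cells were seeded and left for 24 h, then dosed with compound alongside tetracycline induction of mutant EGFP-TorsinA. They were incubated for 48 h, fixed in 4% paraformaldehyde, permeabilized and imaged for mislocalization (%pathology) and cell count.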
# [9] = molecular target: N-terminal Xaa-Pro-Lys N-methyltransferase 1 (Homo sapiens) (UniProt Q9BV86); assay: Confirmatory qHTS for Inhibitors of N-terminal methyltransferase 1 (NTMT1): MTaseGlo Assay (AID 1645874); note: nearly all actives have a fitted effect of over 65% in size; note: potency is the fitted concentration of half-maximal effect;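 for activity change, negative = inhibition: luminescence from SAH made as NTMT1 methylates SPKRIA peptide using SAM; series mostly up to about 100 µM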
# Chain of N-terminal Xaa-Pro-Lys N-methyltransferase 1 (Homo sapiens) (Q9BV86 whole entry, looked up): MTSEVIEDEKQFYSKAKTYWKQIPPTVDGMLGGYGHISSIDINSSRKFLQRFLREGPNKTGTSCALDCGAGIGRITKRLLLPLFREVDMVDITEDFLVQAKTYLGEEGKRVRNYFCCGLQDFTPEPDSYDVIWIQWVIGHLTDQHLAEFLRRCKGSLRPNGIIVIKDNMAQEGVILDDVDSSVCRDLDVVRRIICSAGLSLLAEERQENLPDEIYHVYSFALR
# Outline: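 SPKRIA peptide at 1 uM was methylated by 125 nM NTMT1 using 100 uM SAM over 30 min at room temperature, following a 15 min compound preincubation. Product SAH was detected luminescently.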
# [10] = qHTS to identify inhibitors of the type 1 interferon - major histocompatibility complex class I in skeletal muscle: primary screen against the NCATS LOPAC collection (AID 1347405);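 note: lytic HiBiT luminescence reporting HLA-B protein level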
# Outline: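 HLA-B HiBiT myoblasts, IFN-b 4 ng/ml, dexamethasone-free medium; compounds 7-pt 1:4.3 titration, top 46 uM final; 24 h at 37 C; Nano-Glo HiBiT lytic reagent, 10 min RT, luminescence.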
# [11] = qHTS for inhibitors of adenylyl cyclases using a fission yeast platform: a pilot screen against the NCATS LOPAC library (AID 1347410)
# Outline: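 S. pombe CHP2027 (AC9-GNAS-PDE4D2) carrying a PKA-repressed fbp1-GFP reporter was exposed to LOPAC compounds (final up to 57 µM) for 18 h at 30C in the dark, in EMM with histidine, lysine and uracil; GFP gain-of-signal read by laser scanning cytometry.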
# [12] = molecular target: Single-stranded DNA cytosine deaminase (Homo sapiens) (UniProt Q9GZX7); assay: Validation qHTS assay for inhibitors of Activation Induced Cytidine Deaminase (AID): AID signal (AID 1347429)
# Chain of Single-stranded DNA cytosine deaminase (Homo sapiens) (Q9GZX7 whole entry, looked up): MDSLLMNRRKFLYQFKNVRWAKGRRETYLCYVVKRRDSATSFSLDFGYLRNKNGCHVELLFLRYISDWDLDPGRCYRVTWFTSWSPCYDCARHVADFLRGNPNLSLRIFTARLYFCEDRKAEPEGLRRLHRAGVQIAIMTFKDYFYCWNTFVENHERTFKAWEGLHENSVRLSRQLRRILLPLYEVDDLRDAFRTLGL
# Outline: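 AID+UDG coupled FRET deamination; cpds up to 114 uM final; DJC20/DJC23 substrate, 4 hr RT; NaOH stop, 30 min RT; read Ex 540/Em 590.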
# [13] = molecular target: Calcium and integrin-binding protein 1 (Homo sapiens) (UniProt Q99828); assay: Validation qHTS for Identification of Calcium Integrin Binding protein 1 (CIB1) Competitor (AID 1508618)
# Outline: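 CIB1-GST (1 uM final) in 5 mM HEPES pH 7.4, 125 mM NaCl, 5 mM CaCl2, 0.01% Tween20 was preincubated 15 min at room temperature with compound (up to 114 uM), then FITC-alphaIIb peptide (100 nM) added for 15 min; fluorescence polarization read.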
# [14] = molecular target: Papain (Carica papaya) (UniProt P00784); assay: Primary qHTS assay for inhibitors of the protease papain (AID 1645873);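 note: papain turnover of Z-FR-AMC read as the AMC fluorescence gain over 10 min; series mostly up to about 50 µM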
# Chain of Papain (Carica papaya) (P00784 whole entry, looked up): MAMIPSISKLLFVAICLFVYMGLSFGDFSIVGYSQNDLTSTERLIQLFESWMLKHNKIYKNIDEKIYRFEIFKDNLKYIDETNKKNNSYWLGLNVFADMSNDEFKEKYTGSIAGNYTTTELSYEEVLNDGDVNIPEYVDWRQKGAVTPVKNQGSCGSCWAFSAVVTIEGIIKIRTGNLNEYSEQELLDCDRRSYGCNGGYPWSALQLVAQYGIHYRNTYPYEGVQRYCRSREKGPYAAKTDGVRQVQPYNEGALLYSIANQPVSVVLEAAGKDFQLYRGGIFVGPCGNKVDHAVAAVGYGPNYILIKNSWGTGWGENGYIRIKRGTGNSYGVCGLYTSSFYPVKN
# [15] = molecular target: Cytochrome P450 2D6 (Homo sapiens) (UniProt P10635); assay: Cytochrome P450 family 2 subfamily D member 6 (CYP2D6) small molecule antagonists: luciferase biochemical (cell-free) qHTS assay (AID 1645840; active = well fitted curve in the direction sought with a large enough effect in the repeat runs; an effect the other way counts as inactive or inconclusive; note: nearly all actives have a fitted effect of over 55% in size; note: potency is the fitted concentration of half-maximal effect; for activity change, negative = inhibition: series mostly up to about 57 µM)
# Chain of Cytochrome P450 2D6 (Homo sapiens) (P10635 whole entry, looked up): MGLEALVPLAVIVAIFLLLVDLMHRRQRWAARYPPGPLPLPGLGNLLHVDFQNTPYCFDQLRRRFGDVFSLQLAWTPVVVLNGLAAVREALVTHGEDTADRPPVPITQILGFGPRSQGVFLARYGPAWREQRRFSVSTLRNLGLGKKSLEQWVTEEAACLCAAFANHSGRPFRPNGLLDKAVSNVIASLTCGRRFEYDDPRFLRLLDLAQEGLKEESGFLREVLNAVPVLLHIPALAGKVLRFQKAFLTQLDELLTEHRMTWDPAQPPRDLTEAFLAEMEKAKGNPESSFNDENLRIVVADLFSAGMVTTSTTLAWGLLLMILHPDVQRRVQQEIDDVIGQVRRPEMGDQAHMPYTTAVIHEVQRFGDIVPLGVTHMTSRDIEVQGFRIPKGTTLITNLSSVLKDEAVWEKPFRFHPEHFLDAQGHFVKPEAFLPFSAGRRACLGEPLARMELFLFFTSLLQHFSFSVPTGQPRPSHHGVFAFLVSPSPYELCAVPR
# Outline: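 P450-Glo CYP2D6 system: proluciferin substrate converted by enzyme to luciferin, read by luminescence proportional to activity. Enzyme-substrate mix with compound 10 min at room temperature, then NADPH regeneration 1 h before detection reagent.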
# [16] = molecular target: Cytochrome P450 2C9 (Homo sapiens) (UniProt P11712); assay: Cytochrome P450 family 2 subfamily C member 9 (CYP2C9) small molecule antagonists: luciferase biochemical (cell-free) qHTS assay (AID 1645842; active = well fitted curve in the direction sought with a large enough effect in the repeat runs; an effect the other way counts as inactive or inconclusive; note: nearly all actives have a fitted effect of over 55% in size; note: potency is the fitted concentration of half-maximal effect; for activity change, negative = inhibition: series mostly up to about 57 µM)
# Chain of Cytochrome P450 2C9 (Homo sapiens) (P11712 whole entry, looked up): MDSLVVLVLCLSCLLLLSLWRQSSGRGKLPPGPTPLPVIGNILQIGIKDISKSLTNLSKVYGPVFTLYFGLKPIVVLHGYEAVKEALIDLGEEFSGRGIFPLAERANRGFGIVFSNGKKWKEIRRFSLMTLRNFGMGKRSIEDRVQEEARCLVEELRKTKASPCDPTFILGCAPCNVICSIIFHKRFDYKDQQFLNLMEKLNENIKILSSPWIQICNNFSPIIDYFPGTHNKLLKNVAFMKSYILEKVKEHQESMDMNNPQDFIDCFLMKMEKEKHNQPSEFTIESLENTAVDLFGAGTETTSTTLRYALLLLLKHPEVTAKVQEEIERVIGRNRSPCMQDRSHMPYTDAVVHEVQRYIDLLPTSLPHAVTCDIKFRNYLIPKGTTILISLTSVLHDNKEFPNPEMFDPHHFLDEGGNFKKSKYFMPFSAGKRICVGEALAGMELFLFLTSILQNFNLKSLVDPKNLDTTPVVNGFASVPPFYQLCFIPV
# Outline: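 P450-Glo CYP2C9 system: proluciferin substrate with enzyme in mix containing 0.4% BSA, 10 min at room temperature, then NADPH regeneration solution added and incubated 1 h at 37C. Detection reagent stopped reaction; luminescence read after 20 min as RLU.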
# [17] = Cell Viability qHTS for small molecule stabilizers of the endoplasmic reticulum resident proteome (AID 1508629); conditions: cell viability counter-screen, 100 nM thapsigargin for final 4 h;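 note: human SH-SY5Y neuroblastoma cells carrying the GLuc-SERCaMP reporter; compound exposure about 46 h in total before the viability read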
# [18] = Tertiary RLuc qRT-PCR qHTS assay for Zika virus inhibitors (AID 1347169); note: top concentration of the series differs between compounds; nearly all actives have a fitted effect of over 55% in size
# Outline: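 Vero cells (1,000 per well) plated overnight at 37 degrees C, treated with compound in DMSO, then infected with recombinant ZIKV-RLuc (Cambodian) at MOI 1-2 for 48-72 hrs. Live-cell Renilla luciferase substrate added; luminescence read after 1-1.5 hrs.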
# [19] = molecular target: Cytochrome P450 3A4 (Homo sapiens) (UniProt P08684); assay: Cytochrome P450 family 3 subfamily A member 4 (CYP3A4) small molecule antagonists: luciferase qHTS assay (AID 1645841; active = well fitted curve in the direction sought with a large enough effect in the repeat runs; an effect the other way counts as inactive or inconclusive; note: nearly all actives have a fitted effect of over 45% in size; note: potency is the fitted concentration of half-maximal effect)
# Chain of Cytochrome P450 3A4 (Homo sapiens) (P08684 whole entry, looked up): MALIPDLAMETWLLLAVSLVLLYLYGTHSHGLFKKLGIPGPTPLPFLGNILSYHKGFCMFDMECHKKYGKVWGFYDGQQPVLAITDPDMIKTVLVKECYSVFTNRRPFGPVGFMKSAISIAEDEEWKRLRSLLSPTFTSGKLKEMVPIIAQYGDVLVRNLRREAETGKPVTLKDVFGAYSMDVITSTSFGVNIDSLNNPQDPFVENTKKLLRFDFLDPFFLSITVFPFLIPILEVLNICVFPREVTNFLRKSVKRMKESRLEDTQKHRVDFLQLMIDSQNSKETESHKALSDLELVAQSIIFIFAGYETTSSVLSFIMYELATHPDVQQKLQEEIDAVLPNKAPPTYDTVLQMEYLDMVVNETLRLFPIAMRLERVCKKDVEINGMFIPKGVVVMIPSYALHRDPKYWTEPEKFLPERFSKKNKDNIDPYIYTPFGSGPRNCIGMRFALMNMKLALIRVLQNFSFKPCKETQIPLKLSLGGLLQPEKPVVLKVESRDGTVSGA
# Outline: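 P450-Glo CYP3A4 enzyme with proluciferin substrate preincubated 10 min with compound at room temperature, then NADPH regeneration 1 h. Luciferin detection reagent added for 20 min; luminescence recorded. Ketoconazole positive control.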
smiles,measurement,setting,value
CN1CC(=O)N2[C@H](c3ccc4c(c3)OCO4)c3[nH]c4ccccc4c3C[C@@H]2C1=O,Potency,[1],inactive
same,Potency,[2],inactive
same,Potency,[3],inactive
same,outcome,[4],inactive
same,outcome,[5],inactive
same,Potency,[6],inactive
same,Potency,[7],inactive
same,Potency,[8],inactive
CN1CCCN=C1/C=C/c1cccs1,Potency,[1],inactive
same,Potency,[2],inactive
same,Potency,[3],inactive
same,outcome,[4],inactive
same,outcome,[5],inactive
same,Potency,[6],inactive
same,Potency,[8],inactive
same,Potency,[9],inactive
COc1ccccc1N1CCN(CCN2C(=O)CC3(CCCC3)CC2=O)CC1,Potency,[10],inactive
same,outcome,[11],inactive
same,outcome,[12],inactive
same,outcome,[5],inactive
same,outcome,[13],inactive
same,Potency,[6],inactive
same,Potency,[7],inactive
same,outcome,[14],inactive
O=C(O)[C@H](O)[C@@H](O)[C@H](O[C@@H]1O[C@H](CO)[C@H](O)[C@H](O)[C@H]1O)[C@H](O)CO,Potency,[1],inactive
same,Potency,[2],inactive
same,Potency,[3],inactive
same,outcome,[4],inactive
same,outcome,[5],inactive
same,Potency,[6],inactive
same,Potency,[7],inactive
same,Potency,[15],inactive
same,Potency,[16],inactive
CN1CCC(=C2c3ccccc3CCc3cccnc32)CC1,Potency,[1],inactive
same,Potency,[3],inactive
same,outcome,[4],inactive
same,outcome,[5],inactive
same,Potency,[6],inactive
same,max response,[17],12.6%
same,Potency,[8],inactive
O=C(CCCCC(=O)Nc1c(I)cc(I)c(C(=O)O)c1I)Nc1c(I)cc(I)c(C(=O)O)c1I,"activity change, negative = inhibition",[18],2.99% [at 5.25 µM]
same,Potency,[1],inactive
same,Potency,[3],inactive
same,outcome,[4],inactive
same,outcome,[5],inactive
same,Potency,[6],inactive
same,Potency,[7],inactive
same,Potency,[8],inactive
same,Potency,[15],inactive
same,Potency,[16],inactive
CN(C)c1cc2c(Nc3ccc4c(cnn4Cc4ccccc4)c3)ncnc2cn1,Potency,[10],inactive
same,outcome,[11],inactive
same,outcome,[12],inactive
same,outcome,[5],inactive
same,outcome,[13],inactive
same,outcome,[14],inactive
CCN(CC)CCNC(=O)c1ccc(NS(C)(=O)=O)cc1,Potency,[10],inactive
same,outcome,[11],inactive
same,outcome,[12],inactive
same,outcome,[5],inactive
same,outcome,[13],inactive
same,Potency,[7],inactive
same,outcome,[14],inactive
CC1(C)O[C@@H]2C[C@H]3[C@@H]4CCC5=CC(=O)C=C[C@]5(C)[C@@]4(F)[C@@H](O)C[C@]3(C)[C@]2(C(=O)CO)O1,Potency,[1],inactive
same,Potency,[2],inactive
same,outcome,[4],inactive
same,outcome,[5],inactive
same,Potency,[6],inactive
same,Potency,[7],inactive
same,Potency,[8],inactive
same,Potency,[16],inactive
CNC[C@H](O)[C@@H](O)[C@H](O)[C@H](O)CO,Potency,[1],inactive
same,Potency,[2],inactive
same,Potency,[3],inactive
same,outcome,[4],inactive
same,outcome,[5],inactive
same,Potency,[6],inactive
same,Potency,[7],inactive
same,Potency,[8],inactive
same,Potency,[15],inactive
same,Potency,[16],inactive
N[C@@H](Cc1cc(I)c(O)c(I)c1)C(=O)O,Potency,[18],inactive
same,Potency,[3],20 µM (active)
same,outcome,[5],inactive
same,max response,[17],10.7%
same,Potency,[16],15.5 µM (active)
CC1(C)O[C@@H]2C[C@H]3[C@@H]4C[C@H](F)C5=CC(=O)C=C[C@]5(C)[C@@]4(F)[C@@H](O)C[C@]3(C)[C@]2(C(=O)CO)O1,Potency,[1],inactive
same,Potency,[2],inactive
same,Potency,[3],inactive
same,outcome,[4],inactive
same,outcome,[5],inactive
same,Potency,[6],inactive
same,Potency,[7],inactive
same,Potency,[15],inactive
same,Potency,[16],inactive
CCC(=O)O[C@H]1[C@H](O[C@@H]2[C@@H](C)[C@H](O[C@H]3C[C@@](C)(OC)[C@@H](O)[C@H](C)O3)[C@@H](C)C(=O)O[C@H](CC)[C@@](C)(O)[C@H](O)[C@@H](C)C(=O)[C@H](C)C[C@@]2(C)O)O[C@H](C)C[C@@H]1N(C)C,Potency,[18],inactive
same,Potency,[1],inactive
same,outcome,[4],inactive
same,outcome,[5],inactive
same,Potency,[6],inactive
same,max response,[17],17.4%
same,Potency,[8],inactive
same,Potency,[15],inactive
same,Potency,[19],18.2 µM (active)
same,Potency,[16],inactive
O=C1OC2(c3ccccc31)c1cc(I)c(O)c(I)c1Oc1c2cc(I)c(O)c1I,"activity change, negative = inhibition",[18],6.31% [at 1.74 µM]
same,outcome,[5],inactive
same,Potency,[6],inactive
same,Potency,[8],inactive
same,Potency,[15],17.4 µM (active)
same,Potency,[16],19.5 µM (active)
same,Potency,[9],1.9 µM (active)
CC1(C)OC(=O)Nc2ccc(Br)cc21,Potency,[1],inactive
same,Potency,[3],inactive
same,outcome,[4],inactive
same,outcome,[5],inactive
same,Potency,[6],inactive
same,Potency,[7],inactive
same,Potency,[8],inactive
CC(C)C(=O)Nc1cccc(C2CN3CCSC3=N2)c1 (centres undefined),Potency,[1],inactive
same,Potency,[3],inactive
same,outcome,[4],inactive
same,outcome,[5],inactive
same,Potency,[6],inactive
same,Potency,[7],inactive
same,Potency,[8],inactive
same,Potency,[15],inactive
O=C(O)C1CCC1,Potency,[1],inactive
same,Potency,[3],inactive
same,outcome,[4],inactive
same,outcome,[5],inactive
same,Potency,[6],inactive
same,Potency,[7],inactive
same,Potency,[8],inactive
same,Potency,[15],inactive
same,Potency,[19],inactive
same,Potency,[16],inactive
O=C(O)[C@@H](O)[C@H](O)[C@H](O)[C@@H](O)C(=O)O,Potency,[1],inactive
same,Potency,[3],inactive
same,outcome,[4],inactive
same,outcome,[5],inactive
same,Potency,[6],inactive
same,Potency,[7],inactive
same,Potency,[8],inactive
same,Potency,[15],inactive
same,Potency,[19],inactive
same,Potency,[16],inactive
O=C(O)c1cn(C2CC2)c2cc(Cl)c(F)cc2c1=O,Potency,[1],inactive
same,Potency,[3],inactive
same,outcome,[4],inactive
same,outcome,[5],inactive
same,Potency,[6],inactive
same,Potency,[7],inactive
same,Potency,[8],inactive
same,Potency,[15],inactive
CC(C)OC(=O)c1cc2c(OCC(O)CNC(C)(C)C)cccc2[nH]1 (centres undefined),Potency,[1],inactive
same,Potency,[3],inactive
same,outcome,[4],inactive
same,outcome,[5],inactive
same,Potency,[6],inactive
same,max response,[17],-12.8%
same,Potency,[8],inactive
same,Potency,[15],11 µM (active)
same,Potency,[16],inactive

# — PubChem BioAssay (NCATS)
